Data on 7 molecules can be found in PubChem BioAssay (Tox21).

“And” between values parts separate entries of the source, which are not always exact repeats. Equal values may be shown once. Results filed as inconclusive are left out. The source holds several records for some structures; these can differ, active in one and inactive in another. The source made the active and inactive calls. The call rests on the fitted dose curve; in most records, active means well fitted curve in the direction sought with a large enough effect in the repeat runs; inconclusive means weak or mixed curves; inactive means no such curve, though single readings can be large; an effect the other way counts as inactive or inconclusive.

Experiment [1] can be described thus: qHTS RealTime-Glo MT Cell Viability Assay in HEK293 cells - 40 hour (AID 1224874). Further: nearly all actives have a fitted effect of over 50% in size. Conditions: RealTime-Glo luminescence; max response: stronger effect = lower value. In a few lines: (§1)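 HEK293 cells mixed with RealTime-Glo reagents (NanoLuc plus cell-permeant prosubstrate) at 600 cells/well, preincubated 5 h at 37 C/5% CO2, then given 23 nL compound in DMSO. Nonlytic luminescence from viable cells was read at 0, 8, 16, 24, 32 and 40 h.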

The nature of experiment [2]: A CellTox Green Cytotoxicity Assay to monitor cytotoxicity in HEK293 cells - 24 hour (AID 1224875). Further: series mostly up to about 77 µM; nearly all actives have a fitted effect of over 45% in size. The gist of the method:
(§2)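 HEK293 cells premixed with CellTox Green dye were seeded at 600 cells/well and left 5 h at 37 C/5% CO2 before pin transfer of 23 nL compound in DMSO. Fluorescence from dye bound to dead-cell DNA was read during 40 h treatment.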

Experiment [3] can be described thus: A CellTox Green Cytotoxicity Assay to monitor cytotoxicity in HepG2 cells - 16 hour (AID 1224876). Further: nearly all actives have a fitted effect of over 45% in size. The gist of the method:
(§3)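 HepG2 cells were seeded together with the CellTox Green dye at 600 cells/well, left 5 h at 37 C/5% CO2, then given compounds in DMSO. Fluorescence from dye bound to dead-cell DNA was read repeatedly over 40 h of treatment at 37 C.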

The nature of experiment [4]: qHTS RealTime-Glo MT Cell Viability Assay in HepG2 cells - 32 hour (AID 1224877). Further: nearly all actives have a fitted effect of over 55% in size. The gist of the method: (§4)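 Compound treatment began 5 h after plating HepG2 cells (600/well) with NanoLuc luciferase and prosubstrate. Plates stayed at 37 C for 40 h; luminescence was captured at six time points, 0 h through 40 h.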
(In qHTS, concentration-response curves come from the screen itself.)

Experiment [5] is described as follows: A CellTox Green Cytotoxicity Assay to monitor cytotoxicity in HepG2 cells - 24 hour (AID 1224878). Further: nearly all actives have a fitted effect of over 45% in size. In a few lines: as §3
A short description of experiment [6]: A CellTox Green Cytotoxicity Assay to monitor cytotoxicity in HepG2 cells - 40 hour (AID 1224879). Further: nearly all actives have a fitted effect of over 40% in size. Further: potency means the concentration at half of the fitted maximal effect. The gist of the method:
as §3

Experiment [7] in a line: qHTS RealTime-Glo MT Cell Viability Assay in HEK293 cells - 0 hour (AID 1224880). Further: top concentration of the series differs between compounds; nearly all actives have a fitted effect of over 45% in size. In a few lines:
as §1

Experiment [8] in a line: A CellTox Green Cytotoxicity Assay to monitor cytotoxicity in HEK293 cells - 32 hour (AID 1224881). Further: nearly all actives have a fitted effect of over 40% in size. In a few lines: as §2
A short description of experiment [9]: A CellTox Green Cytotoxicity Assay to monitor cytotoxicity in HepG2 cells - 0 hour (AID 1224882). Further: nearly all actives have a fitted effect of over 35% in size. The gist of the method:
as §3

The nature of experiment [10]: A CellTox Green Cytotoxicity Assay to monitor cytotoxicity in HepG2 cells - 32 hour (AID 1224883). Further: nearly all actives have a fitted effect of over 50% in size. In a few lines: as §3
The nature of experiment [11]: A CellTox Green Cytotoxicity Assay to monitor cytotoxicity in HEK293 cells - 8 hour (AID 1224884). Further: nearly all actives have a fitted effect of over 35% in size. In a few lines: as §2
A short description of experiment [12]: qHTS RealTime-Glo MT Cell Viability Assay in HepG2 cells - 16 hour (AID 1224885). Further: nearly all actives have a fitted effect of over 50% in size. In a few lines:
as §4

Experiment [13] is described as follows: qHTS RealTime-Glo MT Cell Viability Assay in HEK293 cells - 24 hour (AID 1224886). Further: top concentration of the series differs between compounds; nearly all actives have a fitted effect of over 50% in size. In a few lines: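 Quantitative high-throughput screen of the Tox21 10K library in HEK293: cells and RealTime-Glo reagents plated together, compound added at 5 h, luminescence monitored through 40 h at 37 C.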
Experiment [14] is described as follows: qHTS RealTime-Glo MT Cell Viability Assay in HEK293 cells - 8 hour (AID 1224887). The gist of the method: as §1
The nature of experiment [15]: A CellTox Green Cytotoxicity Assay to monitor cytotoxicity in HEK293 cells - 16 hour (AID 1224888). Further: nearly all actives have a fitted effect of over 35% in size. In a few lines: as §2
The nature of experiment [16]: qHTS RealTime-Glo MT Cell Viability Assay in HepG2 cells - 0 hour (AID 1224889). Further: nearly all actives have a fitted effect of over 50% in size. The gist of the method:
as §4

A short description of experiment [17]: A CellTox Green Cytotoxicity Assay to monitor cytotoxicity in HepG2 cells - 8 hour (AID 1224890). Further: nearly all actives have a fitted effect of over 45% in size. The gist of the method: as §3
A short description of experiment [18]: qHTS assay to identify small molecule antagonists of the estrogen receptor alpha (ER-alpha) signaling pathway using the BG1 cell line in the presence of 0.1 nM 17-beta-estradiol - cell viability counter screen (AID 1259241). Further: nearly all actives have a fitted effect of over 40% in size. The gist of the method: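 VM7Luc4E2 cells (endogenous full-length ER-alpha, 4xERE-luciferase), cultured 5 days in charcoal-stripped serum, exposed to compounds with 0.1 nM 17beta-estradiol (final) for 22 hr at 37C. Viability read in same wells as live-cell protease fluorescence after 30 min.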

A short description of experiment [19]: qHTS assay to identify small molecule antagonists of the androgen receptor (AR) signaling pathway using the MDA cell line in the presence of 0.5 nM R1881 - cell viability counter screen (AID 1259242). Further: nearly all actives have a fitted effect of over 45% in size. In a few lines:
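MDA-kb2 cells (human breast carcinoma, stably carrying MMTV-luciferase reporter) were exposed to compounds with 0.5 nM R1881 (final) for 16 hr at 37C, 0% CO2; viability then read as live-cell protease fluorescence (CellTiter-Fluor, 30 min) in the same wells.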
On the % scale 0 is the no-effect control and ±100 the full control effect.

With `CC(C)N1C(=O)c2ccccc2NS1(=O)=O`, the max response in experiment [1] is -5.03% (inactive) and 3.56% (inactive). In addition, the Potency entry in experiment [2], in experiment [3], in [5], in [6], in experiment [8] and in experiment [9] was “inactive” in each case. In addition, the Potency entry in experiment [10], in experiment [11], in experiment [13], in experiment [15], in experiment [17] and in experiment [18] was “inactive” in each case. Further, the molecule was classed as inactive in experiment [4], in [7], in [12], in experiment [14], in experiment [16] and in experiment [19].
As to `CN(C)N=O`, the max response in experiment [1] was 7.51% (inactive) and -1.45% (inactive). In addition, the Potency entry in [2], in [3], in experiment [5], in experiment [6], in [8] and in experiment [9] was “inactive” throughout. The Potency result in experiment [10], in experiment [11], in experiment [13], in experiment [15], in experiment [17] and in [18] was “inactive” throughout. Besides, the molecule was called inactive in experiment [4], in experiment [7], in experiment [12], in experiment [14], in experiment [16] and in experiment [19].
Take `Clc1ccccc1Cl`: in experiment [1], the max response was 2.45% (inactive) and -10.4% (inactive). In addition, the Potency entry in [2], in experiment [3], in [5], in experiment [8], in experiment [9] and in experiment [10] was “inactive” in each case. For the same molecule, the Potency result in [11], in [13], in experiment [15], in experiment [17] and in experiment [18] was “inactive” each time. Further, the outcome in experiment [4], in [7], in [12], in [14] and in experiment [16] was inactive. Moreover, the Potency entry in experiment [6] is “inactive and 54.9 µM (active)”.
In the case of `Nc1c(Cl)c(Cl)nc(C(=O)O)c1Cl`, the max response in [1] is 19.5% (inactive) and -5.11% (inactive) and 22.8% (inactive). Besides, the Potency result in experiment [2], in [3], in experiment [5], in [6], in experiment [8] and in experiment [9] was “inactive” throughout. Further, the Potency result in [10], in [11], in experiment [13], in experiment [15], in experiment [17] and in experiment [18] was “inactive” in each case. Moreover, the result in [4], in experiment [7], in [12], in [14] and in experiment [16] was inactive.
For `O=C1CCCN1`, in experiment [1], the max response is 1.24% (inactive) and -5.73% (inactive). The Potency result in [2], in experiment [3], in [5], in [6], in experiment [8] and in [9] was “inactive” each time. The Potency entry in experiment [10], in [11], in experiment [13], in experiment [15], in [17] and in experiment [18] was “inactive” each time. Further, the call in experiment [4], in [7], in [12], in experiment [14], in experiment [16] and in experiment [19] was inactive.
Turning to `CN(N=O)c1ccccc1`, the max response in experiment [1] is 9.26% (inactive) and 4.33% (inactive). Further, the Potency entry in experiment [2], in [3], in experiment [5], in experiment [6], in experiment [8] and in experiment [9] was “inactive” in each case. Besides, the Potency entry in experiment [10], in experiment [11], in experiment [13], in experiment [15], in experiment [17] and in experiment [18] was “inactive” in each case. Also, the molecule was called inactive in [4], in [7], in experiment [12], in [14], in experiment [16] and in experiment [19].
Regarding `OCCN(CCO)CCO`, the max response in experiment [1] was -6.59% (inactive) and 8.79% (inactive). In addition, the Potency entry in experiment [2], in [3], in [5], in [6], in experiment [8] and in experiment [9] was “inactive” throughout. Moreover, the Potency entry in experiment [10], in [11], in experiment [13], in experiment [15], in experiment [17] and in experiment [18] was “inactive” each time. In addition, the result in [4], in experiment [7], in [12], in experiment [14] and in experiment [16] was inactive.
